CYP2C9 activ: activators of human CYP2C9. recombinant CYP2C9, luciferin-H conversion, luminescence; stronger effect = higher value; factor 1 = untreated enzyme, 0 = blocked. activation factor at 5 µM. 96,000 compounds, 1.4% hits. AID 1024;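 active = activation factor of 2 or more for CYP2C9 at a 5 µM dose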;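 note: 0 = sulfaphenazole-blocked wells and 1 = vehicle-only wells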
PostGolgi ctrl: yeast control strain growth, post-Golgi counter-screen. efflux-deficient yeast background strain, growth absorbance A615, 16 h. inhibition, % at 10 µM. 98,000 compounds, 5% hits
CYP2C9 inh: blocks human cytochrome P450 2C9. P11712. CYP2C9 Supersomes, luciferin-H conversion, luminescence. inhibition, % at 5 µM. 96,000 compounds, 20% hits;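 active = blocking of liver enzyme CYP2C9 beyond about 50% at 5 µM, limit read from the data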
CYP2C19 inhib: human CYP2C19 inhibition; P33261; CYP2C19 Supersomes, luciferin-H EGE luminescence, 30 min; inhibition, % at 5 µM; 96,000 compounds, 21% hits; AID 778;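 active = CYP2C19 inhibition above a set limit at 5 µM in the primary screen, cut at about 50% in these data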;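 note: plate controls were negative control wells for no effect and 2.5 mM tranylcypromine positive control for full effect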
Target sequence (P33261 whole entry, looked up): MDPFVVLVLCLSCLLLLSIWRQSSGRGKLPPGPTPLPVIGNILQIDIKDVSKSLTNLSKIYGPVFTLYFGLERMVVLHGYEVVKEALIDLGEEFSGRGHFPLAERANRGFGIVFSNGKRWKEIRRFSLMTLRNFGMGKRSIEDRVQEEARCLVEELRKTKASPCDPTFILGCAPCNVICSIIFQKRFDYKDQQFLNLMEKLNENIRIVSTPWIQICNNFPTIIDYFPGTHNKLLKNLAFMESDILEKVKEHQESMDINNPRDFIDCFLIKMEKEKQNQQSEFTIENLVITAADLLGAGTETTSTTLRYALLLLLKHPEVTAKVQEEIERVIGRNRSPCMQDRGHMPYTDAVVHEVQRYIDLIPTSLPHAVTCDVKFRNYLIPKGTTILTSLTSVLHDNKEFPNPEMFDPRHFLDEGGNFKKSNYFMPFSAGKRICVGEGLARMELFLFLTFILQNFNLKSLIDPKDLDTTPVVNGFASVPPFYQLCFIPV
CYP2C19 activ: increases human CYP2C19 enzyme activity; AID 1025; activation factor at 5 µM; 96,000 tested, under 10 active; recombinant CYP2C19, luciferin-H EGE luminescence; stronger effect = higher value; 0 = fully inhibited enzyme, 1 = untreated enzyme;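 active = activation factor of at least 2 at 5 µM in the primary screen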;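 note: 0 = wells with 2.5 mM tranylcypromine and 1 = vehicle-only wells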
PostGolgi yeast: growth inhibition of a yeast mutant, post-Golgi transport screen; post-Golgi transport phenotypic cell assay; inhibition, % at 10 µM; 98,000 compounds, 0.9% hits; AID 739;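 note: yeast cells grown in 1536-well plates; yeast grown about 18 h at 30C before absorbance read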
Active calls of the source: *; . = no result given. Compounds with a hit are over-represented: about 32% of the library has one in this group of screens. Cut-off read from the data, not from the text of the source, unless noted: active = inhibition above about 30%; inactive = the rest.

SMILES	CYP2C9 activ	PostGolgi ctrl	CYP2C9 inh	CYP2C19 inhib	CYP2C19 activ	PostGolgi yeast
CCN(CC)S(=O)(=O)c1cc(Br)c(C)cc1OC	2*	33*	-104	41	0.6	-14
O=C(Nc1ccc2c(c1)OCO2)C(c1ccc(Cl)cc1)N1CCC2(CC1)OCCO2 (configuration not stated)	0.5	18	45	52*	0.5	1
O=C(O)c1ccccc1NS(=O)(=O)c1ccc2c3c(cccc13)C(=O)N2	0	0	97*	21	0.8	2
S=C(NCc1ccco1)N1CCN(C(c2ccccc2)c2ccccc2)CC1	0.3	27	72*	35	0.7	-5
COc1ccc(S(=O)(=O)NCc2csc(-c3cccnc3)n2)cc1	0.3	19	68*	91*	0.1	-1
CC(C)CNC(=O)c1ccccc1NC(=O)Nc1ccccc1	0.5	0	52*	32	0.7	-9
CC(C)N1C(=O)C2C(C(=O)NCc3ccccc3)C3C=CC2(O3)C1C(=O)NC(C)(C)C (configuration not stated)	0.9	42*	6	2	1	6
CC1(C2(O)CC(c3ccccc3)ON2)CCCCC1 (configuration not stated)	0.8	1	16	54*	0.5	-8
Nn1cc(-c2ccccc2)nc1SCC(=O)N1CCN(S(=O)(=O)c2ccccc2)CC1	0.9	4	7	41	0.6	6
CCn1c(COc2cccc(C)c2C)nnc1SCC(=O)N1CCN(c2ccc(OC)cc2)CC1	1	15	-4	6	0.9	3
COc1cccc(C(=O)Nc2cccc(OC(C)=O)c2)c1	0.9	-2	6	25	0.7	-9
COc1ccc(/C=N/N2C(=O)CSC2=S)cc1	1.1	0	-7	-18	1.2	-1
COc1ccc(-c2nnc3sc(-c4cccs4)nn23)cc1OC	0.8	17	23	25	0.8	15
CC(=O)Nc1ccc(-c2nnc(SCc3c(C)cc(C)cc3C)n2C)cc1	0.8	1	15	2	1	-11
Cc1c(CCO)c(=O)n(C)n1C(=O)c1ccc(Cl)cc1	1	1	4	56*	0.4	5
CCCCCNc1nc(NCCCO)c(C#N)c2c1CN(C)CC2	0.5	12	54*	24	0.8	-1
Cc1cc2oc(=O)cc(COC(=O)c3n[nH]c4ccccc34)c2cc1C	0.2	13	76*	14	0.9	3
O=C(COC(=O)C1(c2ccc(Cl)cc2)CCCC1)NC1CCS(=O)(=O)C1 (configuration not stated)	1	24	4	27	0.7	0
Cc1ccc(C)c(NC(=S)NC(NC(=O)Cc2ccccc2)C(Cl)(Cl)Cl)c1 (configuration not stated)	0.6	-5	36	50*	0.5	2
O=C(CSCc1ccccc1)Nc1ccc(Cl)cn1	0.3	9	70*	64*	0.4	7
CCOC(=O)c1ccc(NC(=O)CC2COc3ccccc3O2)cc1 (configuration not stated)	0.4	32*	63*	25	0.7	4
O=C(COc1ccccc1F)c1ccc(O)cc1O	0.9	-1	6	92*	0.1	-6
CCCCn1c(CN2CCN(C(=O)OCC)CC2)nc2c1c(=O)n(C)c(=O)n2C	1	0	-3	-11	1.1	-5
O=C(Nc1nnc(C2CC2)o1)c1ccc(S(=O)(=O)N2CCCc3ccccc32)cc1	0.1	3	95*	6	0.9	33*
COc1cc(-c2nnc(SCc3ccccc3Cl)o2)cc(OC)c1OC	0.7	15	30	45	0.6	1
SMILES	CYP2C9 activ	PostGolgi ctrl	CYP2C9 inh	CYP2C19 inhib	CYP2C19 activ	PostGolgi yeast
CCOC(=O)Cc1csc(NC(=O)CS(=O)(=O)Cc2ccccc2)n1	0.5	1	49	20	0.8	7
CC(C)CCNC(=O)CN(C(=O)CCC(=O)Nc1ccccn1)c1ccc2c(c1)OCO2	0.4	2	58*	46	0.5	-13
Cc1ccc2cc(CN(Cc3nnnn3Cc3ccco3)CC3CCCO3)c(=O)[nH]c2c1C (configuration not stated)	0.1	0	86*	82*	0.2	-3
CCOc1ccc(OCc2ccc(C(=O)NCc3cccnc3)o2)cc1	0.6	13	37	43	0.6	3
Cc1ccc(C(=O)N2CCN3C(=O)c4ccccc4C23c2ccc(Cl)cc2)cc1 (configuration not stated)	0.6	39*	38	86*	0.1	21
O=c1ccc(/C=C/c2ccccc2)nn1Cc1ccccc1Cl	0.5	41*	52*	35	0.6	-5
Cc1ccc(-c2nc(N/N=C/c3cccc([N+](=O)[O-])c3)c3ccccc3n2)cc1	.	15	.	.	.	-1
CC(C)NS(=O)(=O)c1ccc(NC(=O)CCc2ccccc2)cc1	0.6	2	42	22	0.8	23
COCCNC(=O)c1c(NC(=O)c2nc(SC)ncc2Cl)sc2c1CCCC2	1	5	-1	-6	1.1	-1
CCOC(=O)c1c(C)[nH]c(C)c1C(=O)CSc1nnc(-c2ccncc2)n1Cc1ccccc1	0	0	98*	100*	0	8
Cc1cc(C)c(-n2c(O)c(C=NCCN3CCOCC3)c(=O)[nH]c2=O)c(C)c1	1.2	7	-17	-14	1.1	-2
Cn1nc(C(F)(F)F)c(/C=N/OC(=O)c2ccccc2)c1Cl	0.7	-3	29	-3	1	-10
CCCNS(=O)(=O)c1ccc(CCC(=O)NCc2ccc3c(c2)OCO3)cc1	0.3	7	74*	80*	0.2	-14
CCNC(=O)C1CC(=O)OC12CCCCC2 (configuration not stated)	1	14	0	31	0.7	-40
O=C(COC(=O)c1cccnc1)Nc1ccc(F)cc1	0.7	3	33	84*	0.2	4
COc1ccc(-n2c(=O)c3ccccc3n(CC(=O)NC3CCCCC3)c2=O)cc1	0.9	0	13	-4	1	-6
O=C(CSCc1ccc(F)cc1)N1CCOCC1	0.8	6	16	56*	0.4	-2
O=C(NCc1ccncc1)/C(=N/O)c1ccccc1	0.6	5	45	33	0.7	10
O=C(C1CCCN(S(=O)(=O)c2cccc3nsnc23)C1)N1CC=C(c2ccccc2)CC1 (configuration not stated)	0.3	5	69*	64*	0.4	-1
CCCc1nc(SCc2ccc(Cl)cc2Cl)n[nH]1	0.7	16	27	84*	0.2	16
CCN1C(=O)C(O)(C2COC(C)(C)CC2=O)c2cc(Br)ccc21 (configuration not stated)	1.1	3	-10	42	0.6	1
CCCNc1nc(N)nc(-c2cc(Cl)ccc2OC)n1	0.7	14	26	74*	0.3	2

Screening data as filed in PubChem.
